Screening data (PubChem)
AMA1-RON2 inh = disrupts binding of P. falciparum AMA1 to RON2. actives 0.2% (n = 360,000). Potency, µM (highest dose often 58.2 µM), for inactives: at the highest dose activity change, negative = inhibition, actives largely listed as inhibitors. AlphaScreen AMA1-biotinylated RON2 peptide binding;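 note: potency is the fitted concentration of half-maximal effect; 0% = vehicle wells and -100% = peptide control; nearly all actives have a fitted effect of over 45% in size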
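AMA1 (3D7) with his tag at 25 nM final met compounds first, then biotinylated RON2 peptide at 25 nM; detection used donor plus acceptor beads, 10 µg/mL apiece, read by AlphaScreen after 30 min at room temperature.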
CHX counter = counter-screen for Shiga toxin inhibitors: cycloheximide protein synthesis inhibition; cell reporter, cycloheximide protein synthesis inhibition counterscreen; max response, %; actives 12% (n = 300,000); AID 2314; in the data active = max response mostly above about 13%, no sharp cut-off; inactive = mostly below about 14%; note: read at 38.3 µM for the half of the compounds with a filed dose; 0% is about no effect
SARS PLP yeast = SARS-CoV PLP inhibition in yeast; S. cerevisiae expressing SARS-CoV PLpro, growth rescue; Potency, µM (doses to about 32.9 µM), for the others: at the top dose activity, positive = growth rescue, most hits filed as activators; actives 0.19% (n = 330,000); AID 485353; calls by dose curve; note: potency is the fitted concentration of half-maximal effect; 0% is about no effect; nearly all actives have a fitted effect of over 55% in size
Shiga toxin inh = blocks Shiga toxin action in Vero cells; Vero cells, Shiga toxin protein synthesis inhibition reporter; inhibition, % at 38.7 µM; actives 9.2% (n = 290,000); in the data active = inhibition mostly above about 28%, no sharp cut-off; inactive = mostly below about 43%; note: 0% is about no effect
Pf growth 96h = inhibits malaria parasite growth, 96 h. P. falciparum luciferase reporter growth, 96 h. Potency, µM (top dose mostly 28.7 µM), without a hit: at the top dose activity change, negative = inhibition, hits mostly inhibitors. actives 6.9% (n = 320,000); note: potency is the fitted concentration of half-maximal effect; % is set by controls: 0 for no effect and ±100 for the full control effect
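P. falciparum expressing integrated firefly luciferase grown in erythrocytes (2% hematocrit, 0.05% parasitemia final) with compounds for 96 hours at 37 C, 5% CO2. Growth inhibition read as loss of luminescence after adding luciferase detection reagent.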
Pf growth 48h = P. falciparum growth inhibition at 48 hours (one generation); P. falciparum luciferase growth in erythrocytes, 48 h; Potency, µM (highest dose often 28.7 µM), for inactives: top-dose activity change, negative = inhibition, most hits filed as inhibitors; actives 5.9% (n = 310,000); note: potency is the fitted concentration of half-maximal effect; % is set by controls: 0 for no effect and ±100 for the full control effect
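Luminescence readout; reporter = integrated firefly luciferase in P. falciparum. RBC culture at 2% hematocrit, 0.1% parasitemia final, 37 C/5% CO2; decreased signal taken as growth inhibition.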
Starred values were filed as active, the others as inactive; ? = inconclusive; . = no result given; + = active, no number; [ ] = another dose, or the depositor's remark. Shown are actives, neighbours in structure and some others; about 19% of the full set was active somewhere. Unless noted, calls come from the whole dose curve; as a rule, active = well fitted curve in the direction sought with a large enough effect; inconclusive = small, poorly fitted or top-dose-only effect, or another doubt; inactive = no such curve, though single readings can be large; an effect the other way counts as inactive or inconclusive.

SMILES | AMA1-RON2 inh | CHX counter | SARS PLP yeast | Shiga toxin inh | Pf growth 96h | Pf growth 48h
CCCCC1=CC2=CC(=O)C(C)(OC(=O)CC)C(=O)C2=CN1CCc1c[nH]c2ccccc12 (stereo not drawn) | 1% | 7 | -3% | 6 | 10µM* | 8.3µM*
COC(=O)C1=C(c2ccc(-c3ccccc3)c(F)c2)C[C@@H]2CC[C@H]1N2C(=O)N1CCCCC1 | -6% | . | 4% | . | ? | 10µM*
N=c1c2c(n(Cc3ccc(Br)cc3)c3c1CCC3)CCCC2 | 2% | -5 | -35% | -1 | 0.033µM* | 0.093µM*
Cc1cc(Cl)ccc1OCCCC(=O)N1CCCCC1 | 6% | 35* | -12%[6.58 µM] | 37 | ? | .
O=C(/C=C/Nc1ccc(Oc2ccccc2)cc1)c1ccco1 | 1% | 56* | -2% | 70* | -33%[5.75 µM] | 270%
O=C(CSc1nc2ccccc2o1)N/N=C/c1ccc(O)c(O)c1 | 76% | 22* | 0% | 31* | 88% | 55%
O=C1[C@H]2[C@@H](c3ccc(F)cc3)N3C(=O)N(c4cccc(Cl)c4)C(=O)[C@@]3(Cc3ccccc3)[C@H]2C(=O)N1C1CCCCC1 | 1% | . | 3% | . | 12µM* | 2.6µM*
O=C(COc1ccc([N+](=O)[O-])cc1)Nc1ccc(C(=O)Nc2ccccc2C(=O)O)cc1 | -1% | -3 | 0% | 10 | 47% | 33%
CCOC(=O)c1ccc(CNC(=O)Cn2nnc(-c3ccccc3)n2)o1 | 17% | 9 | -4% | -24 | -4% | -11%
CCN(CC)S(=O)(=O)c1cccc(-c2nnc(SCC(N)=O)n2C)c1 | 7% | 8 | -1% | -5 | ? | -3%
CCc1ccc(NS(=O)(=O)c2ccc3[nH]cc(C(=O)NCC4CCCO4)c(=O)c3c2)cc1 (stereo not drawn) | -14% | 27* | 9% | 128 | ? | ?
Cc1ccc(C(=O)CSc2nsc(C)c2C#N)cc1 | -1% | 30* | -8% | + | 90% | 187%
Cc1cc(C(=O)N/N=C/c2cccc([N+](=O)[O-])c2O)n[nH]1 | -34% | 18* | -21% | 20 | 3% | -9%
CC1CCCCC12NC(=O)N(CC(=O)NCCc1c[nH]c3ccccc13)C2=O (stereo not drawn) | -9% | . | -2% | . | -14% | ?
CCOC(=O)c1c(C)[nH]c(C(=O)COC(=O)COc2ccccc2C=O)c1C | 3% | 4 | -18% | -9 | 3% | -5%
CC1CN(C(=O)c2cc(F)c(F)cc2Cl)CC(C)O1 (stereo not drawn) | -9% | . | . | . | . | .
COc1ccc(NC(=O)C(=O)c2cn(CC(=O)N3CCCC3)c3ccccc23)c(OC)c1 | 11% | -1 | -4% | 35 | 17% | 7%
O=c1cc(N2CCc3ccccc3C2)[nH]c(=O)n1-c1ccc(Br)cc1 | -2% | 1 | 0% | 12 | 7.4µM* | 21%
O=C(c1ccccc1)c1nnc(-c2ccccc2F)o1 | -4% | 45* | 1% | 69* | 0% | 62%
COc1ccc(OC)c(-n2c(CNC3CCN(Cc4ccccc4)CC3)nc3ccccc3c2=O)c1 | 2% | -5 | -1% | -15 | 12µM* | .
Cc1ccc(NC(=O)CSc2nc3sc(C)cc3c(=O)n2C)cc1 | 25% | -3 | -1% | -14 | 9.3µM* | ?
CC(=O)OCC1CCCC2=C(C)C(=O)CCC21COC(C)=O (stereo not drawn) | -18% | 0 | -2% | -2 | 34% | 4%
C#CCSc1nc(-c2cccs2)ccc1C#N | 15% | 0 | 4% | -1 | 10% | 15%
CC(=O)Oc1c(I)cc(I)cc1C(=O)Nc1ccc(Cl)cc1 | -2% | 24* | -20% | 36 | ? | -6%
N#CCC(=O)Nc1ccc(C(=O)OCC(=O)N(C2CCCCC2)C2CCCCC2)cc1 | -11% | 6 | -3% | -5 | ? | 12µM*
SMILES | AMA1-RON2 inh | CHX counter | SARS PLP yeast | Shiga toxin inh | Pf growth 96h | Pf growth 48h
O=C(NC(=S)Nc1ccc(Br)cn1)c1cccs1 | 69% | 69* | 1% | 105* | ? | 430%
CCCCC(O)(CCCC)C(=O)NN(C(=O)c1cccnc1Cl)c1ccccc1 | -2% | -2 | 0% | 6 | -19% | ?
CSc1ccc(CN2CCN(C(C)C)C(CCO)C2)cc1 (stereo not drawn) | 29% | -3 | -1% | 10 | ? | 19%
Cc1ccccc1C(=O)Nc1cccc(C(=O)N/N=C/c2ccc3c(c2)OCO3)c1 | -8% | 20* | 3% | 55* | 3% | 3%
C/C(=N\OCc1ccc(C#N)cc1)c1ccccc1 | 28% | 42* | -5% | 70* | 388% | 301%
O=C(O)c1ccc(N/N=C/c2cccc3nccnc23)cc1 | -11% | 27* | 0% | 45* | 134% | 153%
CNc1cc(Cl)nc(SC)n1 | 14% | 1 | 0% | 18 | ? | 23%
